14 compounds from PubChem BioAssay (EPA / NIEHS) can be followed below.

Results filed as inconclusive are left out. Active and inactive are the calls of the source. The calls were made as follows, unless noted: active = hit-call score of the fitted dose curve at least 0.9, where 1 is the maximum; inactive = score below 0.9.

The nature of assay [1]: IUF_NPC2-5_viability_120hr: Viability Assessment at 120 hours in the Leibniz Research Institute for Environmental Medicine (IUF) Neural Progenitor Cell Migration and Differentiation Assay (NPC2-5) (AID 2284312). The method, boiled down:
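Human fetal neural progenitor spheres (0.3 mm) plated on poly-D-lysine/laminin in N2 differentiation medium, exposed 120 h with half-medium refresh at day 3. Viability by alamar blue resazurin fluorescence; 7 concentrations, DMSO max 0.1%.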

Assay [2] in a line: VALA_TUBIPS_Antagonist_TubuleLength: VALA Sciences human iPS-derived Endothelial Tubule Formation (TUBIPS) Antagonist Assay (AID 2284313; active = hit-call score of the fitted dose curve at least 0.9, where 1 is the maximum). The method, boiled down:
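Cells grown 3 days with 10 ng/ml VEGF, then exposed to compounds in VEGF medium for another 3 days. After fixation, nuclear stain and CD31 immunofluorescence imaging gave mean total tubule length against 0.1% DMSO; suramin (100 uM) inhibition control.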

Assay [3] in a line: VALA_MIGHUV2_Bcatenin: VALA Sciences human Umbilical Vein Endothelial Cell Migration (MIGHUV) Assay, Nuclear Translocation of beta-Catenin after Recovery (AID 2284315; active = hit-call score of the fitted dose curve at least 0.9, where 1 is the maximum). The method, boiled down: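 HUVEC (4000 cells/well) scratch-wounded, dosed within 30 min over 6 concentrations in triplicate, recovered 24 h. After fixation, Hoechst and anti-beta-catenin immunofluorescence imaged for nuclear CTNB. Gain of signal versus 0.1% DMSO.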

Assay [4] can be described thus: VALA_MIGHUV2_WoundArea: VALA Sciences human Umbilical Vein Endothelial Cell Migration (MIGHUV) Assay, Area of Scratch Wound after Recovery (AID 2284316; active = hit-call score of the fitted dose curve at least 0.9, where 1 is the maximum). The method, boiled down: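 HUVEC seeded at 9000 cells/well, scratched after 24 h; test chemical added within 30 min, 6-point concentration response in triplicate (0.1% DMSO vehicle). After 24 h wound recovery, cells fixed and Hoechst-stained nuclei in wound area imaged; Cytochalasin D reference control.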

A short description of assay [5]: CCTE_Mundy_HCI_iCellGluta_NOG_NeuriteLength: CCTE's Neurite Outgrowth Assay in iCellGluta cells for Neurite Length, Mundy Lab (AID 2284318; active = hit-call score of the fitted dose curve at least 0.9, where 1 is the maximum). In a few lines:
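Automated high-content imaging of betaIII-tubulin (Alexa Fluor-488) and Hoechst-stained cells gave neurite length, normalized to the DMSO baseline.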

Assay [6] can be described thus: CCTE_Deisenroth_5AR_NBTE_donor: CCTE's 5alpha-reductase NanoBRET Target Engagement Assay […], Deisenroth Lab (AID 2284319). Conditions: actives raise or lower the signal. The method, boiled down:
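HEK293T cells transiently expressing SRD5A2-NanoLuc, exposed 5 h to chemicals (8 points, 10 nM - 29.9 uM), with testosterone tracer for the final 2 h. Donor luminescence at 460 nm read after Nano-Glo substrate plus extracellular NanoLuc inhibitor; bidirectional fit versus DMSO.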
(In BRET a luciferase serves as donor, and the signal depends on an acceptor being close.)

The nature of assay [7]: CCTE_Deisenroth_5AR_NBTE_acceptor: CCTE's 5alpha-reductase NanoBRET Target Engagement Assay - Autofluorescence Screen, Deisenroth Lab (AID 2284321).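 Also: compound fluorescence in the acceptor channel under 460 nm excitation flags autofluorescence artifacts.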 Conditions: actives raise or lower the signal. The protocol:
CCTE_Deisenroth_5AR NBTE (5alpha-reductase NanoBRET Target Engagement Assay) is a cell-based, single-readout assay that uses HEK293T, a human kidney cell line, with measurements taken at 5 hours after chemical dosing in a 384 well plate. This assay includes a primary and secondary screen as well as an autofluorscence screen.CCTE_Deisenroth_5AR NBTE_acceptor is one of four assay components measured from the CCTE_Deisenroth_5AR NBTE assay. It is designed to make measurements of resonant fluorescence generated by bioluminescent energy transfer to a target fluorophore, as detected by fluorescence intensity emission signals using spectrometry technology.Data from the assay component CCTE_Deisenroth_5AR NBTE_acceptor was analyzed into 1 assay endpoint. This assay endpoint, CCTE_Deisenroth_5AR NBTE_acceptor, was analyzed with bidirectional fitting relative to DMSO as the negative control and baseline of activity. Using a type of inducible reporter, gain or loss-of-signal activity can be used to understand changes in the acceptor fluorescence as related to 5alpha-reductase catalytic function. Furthermore, this assay endpoint can be referred to as a secondary readout, because this assay has produced multiple assay endpoints where this one serves an artifact detection function.
Chemicals from the blinded ToxCast library were diluted 1000-fold in DMSO to an assumed nominal concentration of 100 uM. Samples were scanned in three independent runs (n=3) on a multi-mode plate reader at a fixed excitation wavelength of 460 nm with emission filter set at […]. For reference, tracer was included at DMSO-solubilized concentrations of 100 uM (the top tested concentration for each test chemical) and 600 nM (the final working concentration of the tracer probe).

The next assay concerns SRD5A2 (gene 6716). Briefly: CCTE_Deisenroth_5AR_NBTE_ratio: CCTE's 5alpha-reductase NanoBRET Target Engagement Assay - Ratio, Deisenroth Lab (AID 2284322). The conditions noted are these: actives raise or lower the signal. The method, boiled down: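 HEK293T transiently expressing SRD5A2-NanoLuc; cells exposed to chemical (8-point, 10 nM - 29.9 uM) for 5 h total, testosterone tracer added for final 2 h. NanoBRET acceptor/donor ratio (650/460 nm), bidirectional fit vs DMSO.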

The nature of assay [8]: VALA_MIGHUV2_CellCount: Viability Assessment in the VALA Sciences human Umbilical Vein Endothelial Cell Migration (MIGHUV) Assay, Area of Scratch Wound after Recovery (AID 2284314; active = hit-call score of the fitted dose curve at least 0.9, where 1 is the maximum). In a few lines: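 Scratch-wounded HUVEC monolayers received test chemical within 30 min, 6-point concentration response in triplicate, 0.1 % DMSO vehicle. After 24 h wound recovery, fixed cells were Hoechst-stained and nuclei imaged; loss of signal versus DMSO indicates reduced viability.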

A further assay has as its system IYD (gene 389434). In words: CCTE_GLTED_hIYD: CCTE's human Iodotyrosine Deiodinase (xIYD) Inhibition Assay, Great Lakes Toxicology and Ecology Division (GLTED) Lab (AID 2284317; active = hit-call score of the fitted dose curve at least 0.9, where 1 is the maximum;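 also: cell-free human IYD enzyme made in baculovirus insect cells; iodide freed from monoiodotyrosine measured by cerium arsenite color change at 420 nm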). The method, boiled down:
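hIYD: baculovirus-expressed human IYD deiodinated monoiodotyrosine for 3 h with test chemical; free iodide was measured by Sandell-Kolthoff absorbance at 420 nm and normalized to MNT and DMSO/NaOH controls.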

Take `CSC(=O)c1cccc2nnsc12`: the call in [1] was inactive.
With `S=C(S)NCCNC(=S)S.[Mn+2].[S-]C([S-])=NCCN=C([S-])[S-].[Zn+2]`, the call in [1], in assay [2], in assay [3], in assay [4] and in assay [5] was inactive.
For `CC1(C)C(C=C(Cl)Cl)C1C(=O)OCc1cccc(Oc2ccccc2)c1` (stereo not given), the outcome (in assay [6]; in [7]; in the assay on SRD5A2 (gene 6716)) was inactive.
As for `C#CCOC(=O)[C@@H](C)Oc1ccc(Oc2ncc(Cl)cc2F)cc1`, in assay [1], the compound was called inactive. In assay [5], the AC50 (as a rule, the concentration at which the activity in the assay is half-maximal) is 22 µM (active).
As to `O=C(Nc1ccc([N+](=O)[O-])cc1Cl)c1cc(Cl)ccc1O`, the result (in [6]; in [7]; in the assay on SRD5A2 (gene 6716)) was inactive.
For the compound `N[C@@H](Cc1cc(I)c(Oc2ccc(O)c(I)c2)c(I)c1)C(=O)O`, the result in assay [2] and in assay [3] was inactive.
For `CC(C)(c1ccc(O)cc1)c1ccc(O)cc1`, the result (in assay [1]; in assay [2]; in assay [8]; in assay [3]; in assay [4]; with IYD (gene 389434)) was inactive.
Regarding `S=C([S-])NCCNC(=S)[S-].[Mn+2]`, the result in assay [1] was inactive.
Take `CCN(CC)C(=O)c1cccc(C)c1`: in assay [1], the outcome was inactive. Besides, the AC50 in assay [5] is 50.5 µM (active).
For `CC(C)CCCCCCc1ccc(O)cc1`, the call (in assay [2]; in assay [8]; in [6]; in assay [7]; with SRD5A2 (gene 6716)) was inactive. Besides, the AC50 in the assay on IYD (gene 389434) is 48.4 µM (active).
Take `Cc1nn(C)c(Oc2ccccc2)c1C=NOCc1ccc(C(=O)OC(C)(C)C)cc1`: the call in [1] was inactive. In addition, the AC50 in assay [5] is 0.353 µM (active).
As to `O=C(O)c1ccccc1`, the compound was called inactive (in assay [1]; in assay [6]; in assay [7]; in the assay with SRD5A2 (gene 6716)).
Turning to `CCCN(CCC)C(=O)SCC`, the call in [1] and in [5] was inactive.
For the compound `CCOC(=O)C(C)Oc1ccc(Oc2nc3ccc(Cl)cc3o2)cc1` (stereo not given), the outcome in the assay on IYD (gene 389434) was inactive.
